The assay deals with T1, Aspartate--tRNA(Asp/Asn) ligase (Mycobacterium tuberculosis (strain ATCC 25618 / H37Rv)) (UniProt P9WFW3).
T1 sequence (whole entry): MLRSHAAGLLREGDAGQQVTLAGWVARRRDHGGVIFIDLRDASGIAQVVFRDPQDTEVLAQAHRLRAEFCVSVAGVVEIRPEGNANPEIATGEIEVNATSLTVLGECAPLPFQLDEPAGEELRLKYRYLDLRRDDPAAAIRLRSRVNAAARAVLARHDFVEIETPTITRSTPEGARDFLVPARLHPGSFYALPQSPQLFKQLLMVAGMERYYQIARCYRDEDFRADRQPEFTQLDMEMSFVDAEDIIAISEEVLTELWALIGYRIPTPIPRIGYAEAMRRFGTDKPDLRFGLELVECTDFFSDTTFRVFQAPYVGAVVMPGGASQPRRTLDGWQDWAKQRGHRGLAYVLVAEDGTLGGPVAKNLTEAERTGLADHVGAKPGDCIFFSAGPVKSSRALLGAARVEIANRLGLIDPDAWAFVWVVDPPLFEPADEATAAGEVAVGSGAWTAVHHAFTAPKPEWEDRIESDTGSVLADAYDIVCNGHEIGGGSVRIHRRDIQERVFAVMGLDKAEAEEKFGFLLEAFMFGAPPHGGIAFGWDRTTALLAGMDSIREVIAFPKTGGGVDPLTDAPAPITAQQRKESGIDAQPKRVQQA
In words: Assay for Asp RNA synthetase-1 from Mycobacterium tuberculosis. The settings on record: 30 µM. The class given is functional. Also noted: scale not given: in the data most compounds retested in dose-response had high values.

As for `O=C1N(Cc2cccc(F)c2F)CCCC1(O)CN1CCCOCC1` (stereo not given), the Percent Effect was -2.15%. As to `CC1CCN(C(CNC(=O)CCn2cccn2)c2cccs2)CC1` (stereo not given), the Percent Effect was -0.241%. Then `Cc1cccc(NC(=O)[C@@H]2CCCN2CC(=O)N2CCCCCC2)n1`, with -2.13%. `COC(=O)c1cccc(C(=O)N2CCCCC2CCn2ccnc2C)c1` (stereo not given): the Percent Effect is 0.586%.

In the case of `N#Cc1cccc(CS(=O)(=O)NCC(O)Cc2ccccc2)c1` (stereo not given), the Percent Effect is -0.908%. For the compound `CCn1cc(NC(=O)NC2CCCc3c2cnn3CCO)cn1` (stereo not given), the Percent Effect was -3.64%. Then `CCc1cc(N2CCCNCC2)n2nc(C)c(C)c2n1`, with -1.41%. Then `CCCC(NC(=O)c1cc(C)n(C2CC2)c1C)c1nnn[nH]1` (stereo not given), with -0.908%.

For the compound `COc1cc(C(=O)N(CCC#N)Cc2ccccn2)cc(OC)c1C`, the Percent Effect was -3.83%. Then `N#Cc1cn(CC(=O)NC2CC2)c2ccc(Br)cc2c1=O`, with 0.517%; and `O=S(=O)(Cc1ccccc1F)NCCCN1CCCCC1`, with 0.172%; and `CC(C)N1CCC(NCc2cccnc2N(C)C)CC1`, with -1.8%. Turning to `CNC(=O)c1cccc(CNC(=O)C2CC(=O)N(CCN(C)C)C2)c1` (stereo not given), the Percent Effect was -2.01%. Then `CN(CCO)Cc1nnc(C2CCN(C3CCCCC3)CC2)n1C`, with 4.1%. Then `CCC(O)CNC(=O)C1(N(C)Cc2ccccc2)Cc2ccccc2C1` (stereo not given), with 2.72%. Then `COc1ccc(NC(=O)CCC2CCCN(Cc3ncon3)C2)cc1Cl` (stereo not given), with -0.862%; and `O=S1(=O)C[C@@H]2[C@H](C1)N(Cc1cc(Cl)cc(Cl)c1)CCN2CC1CC1`, with 0.655%.

For the compound `Cc1nn(C)c(C)c1C1COCCN1c1ncnc2sccc12` (stereo not given), the Percent Effect was determined as 0.54%. Then `Cc1cnn(CCNCc2csc(C)n2)c1`, with 0.747%; and `O=S(=O)(Cc1ccccc1F)NCCN1CCOCC1`, with -2.93%; and `NC(=O)C1CCN(Cc2cccc(NC(=O)c3ccsc3)c2)CC1`, with -1.25%. For `CCC(=O)N1CCc2[nH]cnc2C12CCN(C(=O)c1snnc1C)CC2`, the Percent Effect was 1.62%. Then `CC(C)Oc1ccc(CSc2nnc(CN3CCCC3=O)o2)cc1`, with -7.23%; and `Cc1nccn1CCC1CCCCN1C(=O)c1ccc2[nH]nnc2c1` (stereo not given), with 1.02%. Then `CN(C)C(=O)CNC(=O)c1cc(Br)c2c(c1)OCCO2`, with 3%; and `Cc1nn(CCO)c(C)c1CNC1CCC(C)(C)c2ccccc21` (stereo not given), with -0.793%.

Regarding `COc1ccc(NC(=O)CCC2CCCN(Cc3ncon3)C2)c(C)c1` (stereo not given), the Percent Effect was found to be 1.11%. With `O=C(CC1=CCCCC1)NCCc1csc(N2CCCC2)n1`, the Percent Effect stood at 2.52%. Then `O=C(O)C(c1ccc2c(c1)OCO2)N1CCC(C(=O)N2CCCC2)CC1` (stereo not given), with -0.103%; and `Cn1c(C(=O)N2CCC(C(=O)N3CCCC3)CC2)c(Cl)c2ccccc21`, with -5.07%.

These data come from ChEMBL document CHEMBL3988442, “University of Dundee, Small-Polar-MMV Screening Library” (2021).
